{"source": "PubChem BioAssay", "key": {"[1]": {"assay": "viability loss in pontine glioma line – cell-based, SU-DIPG-XIII, MIPE4.0, CellTiter-Glo, qHTS, dose response (AID 1347061; cut-off not given, nearly all actives have AC50 up to about 37 µM;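 also: cells exposed to compound for 48 hours before readout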)", "details": "CellTiter-Glo ATP luminescence"}, "[2]": {"assay": "viability loss in pontine glioma line – cell-based, JHH-DIPG-1, MIPE4.0, CellTiter-Glo, qHTS, dose response (AID 1347062)", "details": "JHH-DIPG-1 viability, CellTiter-Glo ATP luminescence"}, "[3]": {"assay": "growth inhibition of DIPG cells – cell-based, MIPE4.0 library, CellTiter-Glo luminescence, qHTS (AID 1347066; cut-off not given, nearly all actives have AC50 up to about 30 µM;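 also: cells exposed to compound for 48 hours before readout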)", "details": "SU-DIPG-VI viability, CellTiter-Glo ATP luminescence"}, "[4]": {"assay": "growth inhibition of DIPG cells – cell-based, MIPE5.0 library, qHTS (AID 1347068; cut-off not given, nearly all actives have IC50 up to about 30 µM)", "details": "SU-DIPG-XXV viability"}, "[5]": {"assay": "viability loss with induced miR-34 in A549 – imaging, A549 dox-inducible miR-34, nuclei and caspase counts, primary screen (AID 1347080;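 active = compounds whose cell count with miR-34 switched on is under 0.7 times the count with it off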)", "details": "A549 miR-34 inducible, Hoechst nuclei count, 48 h"}, "[6]": {"assay": "MELAS cybrid and Rieske KO viability enhancers – cell-based, MELAS cybrids, Rieske KO mouse fibroblasts, CellTiter-Glo, primary screen (AID 1508586;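 active = mean z-score across replicates of 1.96 or higher in either the MELAS or the Rieske mutant cell line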;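 also: z relative to plate mean and SD of compound and empty wells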)", "details": "low glucose"}, "[7]": {"assay": "viability loss in pontine glioma line – cell-based, SU-DIPG-XXV, MIPE5.0, CellTiter-Glo, qHTS, dose response (AID 1347065; cut-off not given, nearly all actives have AC50 up to about 26 µM;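 also: cells exposed to compound for 48 hours before ATP readout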)", "details": "CellTiter-Glo ATP luminescence"}, "[8]": {"assay": "JHH-DIPG-1 glioma cell viability, MIPE5.0 library, CellTiter-Glo luminescence, qHTS (AID 1347067; cut-off not given, nearly all actives have AC50 up to about 26 µM;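 also: cells exposed to compound for 48 hours before readout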)", "details": "JHH-DIPG-1 glioma viability, CellTiter-Glo ATP luminescence"}, "[9]": {"assay": "compounds altering HSF1 focus formation in cells – imaging, Selleck Cancer Library (AID 1347162; in the data active = plate-normalised HSF1 focus index below about 0.46)", "details": "human cells, HSF1 nuclear foci imaging, at 10 µM; SSMD: measured here: HSF1 foci SSMD mean; cell count: measured here: cell number; plate-normalised HSF1 focus index: stronger effect = lower value"}, "[10]": {"details": "stronger effect = lower value, cell number ratio, induced over uninduced"}, "[11]": {"details": "measured here: relative caspase fold change +Dox/-Dox"}, "[12]": {"details": "measured here: total cells with miR-34 induction, stronger effect = lower value"}, "[13]": {"details": "measured here: total cells without miR-34 induction"}, "[14]": {"details": "MELAS cybrid survival, CellTiter-Glo 48 h, stronger effect = higher value"}, "[15]": {"details": "Rieske KO mouse fibroblast survival, CellTiter-Glo 72 h"}}, "note": "“And” between values parts separate entries of the source, which are not always exact repeats. Equal entries are not always repeated. Records with an inconclusive call do not appear. The source made the active and inactive calls. Unless noted, the limit is not given here; nearly all actives have AC50 up to about 27 µM.", "data": [{"smiles": "O=C(O)C1(Cc2cccc(Nc3nccs3)n2)CCC(Oc2cccc(Cl)c2F)CC1", "note": "(stereo not given)", "values": [{"measurement": "outcome", "setting": "[1]", "value": "inactive"}, {"measurement": "outcome", "setting": "[2]", "value": "inactive"}, {"measurement": "outcome", "setting": "[3]", "value": "inactive"}, {"measurement": "outcome", "setting": "[4]", "value": "inactive"}, {"measurement": "fold change", "setting": "[5]; [10]", "value": "1.01 (inactive)"}, {"measurement": "fold change", "setting": "[5]; [11]", "value": 0.491}, {"measurement": "cell count", "setting": "[5]; [12]", "value": 3320}, {"measurement": "cell count", "setting": "[5]; [13]", "value": 3280}, {"measurement": "z-score", "setting": "[6]; [14]", "value": "-0.373 (inactive)"}, {"measurement": "z-score", "setting": "[6]; [15]", "value": 0.69}]}, {"smiles": "O=c1c(-c2ccc(O)cc2)coc2cc(OC3O[C@H](CO)[C@@H](O)[C@H](O)[C@H]3O)cc(O)c12", "note": "(stereo not given in full)", "values": [{"measurement": "AC50", "setting": "[1]", "value": "20.9 µM (active)"}, {"measurement": "outcome", "setting": "[2]", "value": "inactive"}, {"measurement": "outcome", "setting": "[3]", "value": "inactive"}]}, {"smiles": "CCCCc1ccc(NS(=O)(=O)c2ccc(C)c(C(=O)N3CCN(c4cccc(C)c4C)CC3)c2)cc1", "values": [{"measurement": "outcome", "setting": "[1]", "value": "inactive"}, {"measurement": "outcome", "setting": "[2]", "value": "inactive"}, {"measurement": "AC50", "setting": "[3]", "value": "23.5 µM (active)"}]}, {"smiles": "COc1ccc2c(Oc3ccc(NC(=O)c4c(C)n(CC(C)(C)O)n(-c5ccccc5)c4=O)nc3)ccnc2c1", "values": [{"measurement": "outcome", "setting": "[1]", "value": "inactive"}, {"measurement": "outcome", "setting": "[2]", "value": "inactive"}, {"measurement": "AC50", "setting": "[7]", "value": "13.2 µM (active)"}, {"measurement": "outcome", "setting": "[3]", "value": "inactive"}, {"measurement": "fold change", "setting": "[5]; [10]", "value": "0.842 (inactive)"}, {"measurement": "fold change", "setting": "[5]; [11]", "value": 0.917}, {"measurement": "cell count", "setting": "[5]; [12]", "value": 7640}, {"measurement": "cell count", "setting": "[5]; [13]", "value": 9080}, {"measurement": "z-score", "setting": "[6]; [14]", "value": "-0.36 (inactive)"}, {"measurement": "z-score", "setting": "[6]; [15]", "value": 1.01}]}, {"smiles": "OCc1ccc(-c2nn(Cc3ccccc3)c3ccccc23)o1", "values": [{"measurement": "outcome", "setting": "[1]", "value": "inactive"}, {"measurement": "outcome", "setting": "[2]", "value": "inactive"}, {"measurement": "outcome", "setting": "[3]", "value": "inactive"}, {"measurement": "AC50", "setting": "[8]", "value": "23.5 µM (active)"}, {"measurement": "outcome", "setting": "[4]", "value": "inactive"}, {"measurement": "fold change", "setting": "[5]; [10]", "value": "0.905 (inactive) and 0.927 (inactive) and 0.926 (inactive)"}, {"measurement": "fold change", "setting": "[5]; [11]", "value": "1.2 and 0.954 and 0.941"}, {"measurement": "cell count", "setting": "[5]; [12]", "value": "5070 and 1870 and 4400"}, {"measurement": "cell count", "setting": "[5]; [13]", "value": "5600 and 2020 and 4750"}]}, {"smiles": "CC(C)(C)C(=O)Oc1ccc2c(c1)nc(NC(=O)c1cccc([N+](=O)[O-])c1)n2CCCO", "values": [{"measurement": "outcome", "setting": "[1]", "value": "inactive"}, {"measurement": "outcome", "setting": "[2]", "value": "inactive"}, {"measurement": "outcome", "setting": "[3]", "value": "inactive"}, {"measurement": "outcome", "setting": "[8]", "value": "inactive"}, {"measurement": "outcome", "setting": "[4]", "value": "inactive"}]}, {"smiles": "C=C1c2cccc(O)c2C(O)=C2C(=O)[C@@]3(O)C(O)=C(C(N)=O)C(=O)[C@@H](N(C)C)[C@@H]3[C@@H](O)[C@H]12", "values": [{"measurement": "outcome", "setting": "[1]", "value": "inactive"}, {"measurement": "outcome", "setting": "[2]", "value": "inactive"}, {"measurement": "outcome", "setting": "[7]", "value": "inactive"}, {"measurement": "outcome", "setting": "[3]", "value": "inactive"}, {"measurement": "outcome", "setting": "[4]", "value": "inactive"}]}, {"smiles": "CCCn1c(=O)c2[nH]c(C34CC5CC3C[C@@H](C5)C4)nc2n(CCC)c1=O", "values": [{"measurement": "outcome", "setting": "[1]", "value": "inactive"}, {"measurement": "outcome", "setting": "[2]", "value": "inactive"}, {"measurement": "outcome", "setting": "[3]", "value": "inactive"}, {"measurement": "outcome", "setting": "[4]", "value": "inactive"}]}, {"smiles": "Cc1c(-c2cccc3c(CCCOc4cccc5ccccc45)c(C(=O)O)n(Cc4cccnc4)c23)c(COc2ccc(N3CCN([S+](=O)([O-])N(C)C)CC3)cc2)nn1C", "values": [{"measurement": "outcome", "setting": "[1]", "value": "inactive"}, {"measurement": "outcome", "setting": "[2]", "value": "inactive"}, {"measurement": "AC50", "setting": "[3]", "value": "23.5 µM (active)"}]}, {"smiles": "CCOC(=O)N[C@@H]1CC[C@@H]2[C@@H](C1)C[C@H]1C(=O)O[C@H](C)[C@H]1[C@H]2/C=C/c1ccc(-c2cccc(F)c2)cn1", "values": [{"measurement": "outcome", "setting": "[1]", "value": "inactive"}, {"measurement": "outcome", "setting": "[2]", "value": "inactive"}, {"measurement": "outcome", "setting": "[3]", "value": "inactive"}, {"measurement": "outcome", "setting": "[8]", "value": "inactive"}, {"measurement": "outcome", "setting": "[4]", "value": "inactive"}]}, {"smiles": "CCCCn1c(=O)n(Cc2ccccc2F)c(=O)c2[nH]c(Cc3ccc(NC(C)=O)cc3)nc21", "values": [{"measurement": "outcome", "setting": "[1]", "value": "inactive"}, {"measurement": "outcome", "setting": "[2]", "value": "inactive"}, {"measurement": "outcome", "setting": "[3]", "value": "inactive"}, {"measurement": "outcome", "setting": "[8]", "value": "inactive"}, {"measurement": "outcome", "setting": "[4]", "value": "inactive"}, {"measurement": "SSMD", "setting": "[9]", "value": 3.98}, {"measurement": "cell count", "setting": "[9]", "value": 6960}, {"measurement": "plate-normalised HSF1 focus index", "setting": "[9]", "value": "1.24 (inactive)"}]}, {"smiles": "CCN1CCN(C(=O)N[C@H](C(=O)N[C@@H]2C(=O)N3C(C(=O)O)=C(CSc4nnnn4C)CS[C@@H]23)c2ccc(O)cc2)C(=O)C1=O", "values": [{"measurement": "outcome", "setting": "[1]", "value": "inactive"}, {"measurement": "outcome", "setting": "[2]", "value": "inactive"}, {"measurement": "outcome", "setting": "[3]", "value": "inactive"}]}, {"smiles": "O=C(OCC#CCSc1nnc(-c2cccc3ccccc23)o1)c1cc2ccccc2s1", "values": [{"measurement": "outcome", "setting": "[1]", "value": "inactive"}, {"measurement": "outcome", "setting": "[2]", "value": "inactive"}, {"measurement": "outcome", "setting": "[3]", "value": "inactive"}]}, {"smiles": "Cc1cc(C(C)Nc2ccccc2)c2nc(N3CCOCC3)cc(=O)n2c1", "note": "(stereo not given)", "values": [{"measurement": "outcome", "setting": "[1]", "value": "inactive"}, {"measurement": "outcome", "setting": "[2]", "value": "inactive"}, {"measurement": "outcome", "setting": "[3]", "value": "inactive"}, {"measurement": "outcome", "setting": "[8]", "value": "inactive"}, {"measurement": "outcome", "setting": "[4]", "value": "inactive"}, {"measurement": "fold change", "setting": "[5]; [10]", "value": "0.85 (inactive)"}, {"measurement": "fold change", "setting": "[5]; [11]", "value": 1.05}, {"measurement": "cell count", "setting": "[5]; [12]", "value": 5530}, {"measurement": "cell count", "setting": "[5]; [13]", "value": 6510}, {"measurement": "z-score", "setting": "[6]; [14]", "value": "-0.0991 (inactive)"}, {"measurement": "z-score", "setting": "[6]; [15]", "value": 1.51}]}, {"smiles": "CC1(C)OC2CC3C4CC(F)C5=CC(=O)C=CC5(C)C4C(O)CC3(C)[C@]2(C(=O)CO)O1", "note": "(stereo not given in full)", "values": [{"measurement": "outcome", "setting": "[1]", "value": "inactive"}, {"measurement": "outcome", "setting": "[2]", "value": "inactive"}, {"measurement": "outcome", "setting": "[3]", "value": "inactive"}]}]}
